Source: PubChem BioAssay (EPA / NIEHS)
Values joined by “and” are separate entries in the source; they are usually repeats but may differ in a detail not shown here. Equal values may be shown once. Results filed as inconclusive are left out. Some compounds were tested as several samples or in several runs, with calls that do not always agree. Active and inactive are the calls of the source. Rule for the calls, unless noted: active = hit-call score of the fitted dose curve at least 0.9, where 1 is the maximum; inactive = score below 0.9.

Columns and labels:
[1] = ATG_NF_kB_CIS: Attagene CIS-FACTORIAL HepG2 Assay for human Nuclear Factor Kappa B (NF-kB) (AID 2282991); conditions: HepG2 Attagene cis-factorial NF-kB reporter mRNA; actives raise or lower the signal
Outline: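 Endpoint from a 52-component multiplexed HepG2 reporter panel: cis-regulated transcription units transiently transfected, 24 h dosing, reporter mRNA quantified by RT-PCR and capillary electrophoresis, scored as increase or decrease against DMSO.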

[2] = ATG_NRF2_ARE_CIS: Attagene CIS-FACTORIAL HepG2 Assay for human Nuclear Factor Erythroid 2 Related Factor 2 (NFR2) response to Antioxidant Response Elements (ARE) (AID 2282992); conditions: HepG2 Attagene ARE/NRF2 reporter, transcription factor activity; actives raise or lower the signal;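 for AC50: reporter mRNA level measured by RT-PCR and capillary electrophoresis fluorescence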
Outline: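 Readout: reporter mRNA quantified by RT-PCR plus FAM-labelled primer extension, HpaI digestion and capillary electrophoresis, 24 h after dosing transfected HepG2 cells. Gain or loss of signal is fitted bidirectionally against DMSO baseline.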

[3] = ATG_Oct_MLP_CIS: Attagene CIS-FACTORIAL HepG2 Assay for human Octamer-Binding Transcription Factor (Oct) (AID 2282993); conditions: HepG2 Attagene cis-factorial Oct reporter, mRNA; actives raise or lower the signal
Outline: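 HepG2, transient MRTU transfection, cis promoter elements; 24 h dosing; RT-PCR/CE fluorescence read-out of reporter mRNA; fit both directions vs DMSO.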

[4] = biological target: Cellular tumor antigen p53 (Homo sapiens) (UniProt P04637); assay: ATG_p53_CIS: Attagene CIS-FACTORIAL HepG2 Assay for human p53 Transcription Factor (AID 2282994); conditions: HepG2 p53 cis-element reporter, Attagene mRNA; actives raise or lower the signal
Sequence of Cellular tumor antigen p53 (Homo sapiens) (P04637 whole entry, looked up): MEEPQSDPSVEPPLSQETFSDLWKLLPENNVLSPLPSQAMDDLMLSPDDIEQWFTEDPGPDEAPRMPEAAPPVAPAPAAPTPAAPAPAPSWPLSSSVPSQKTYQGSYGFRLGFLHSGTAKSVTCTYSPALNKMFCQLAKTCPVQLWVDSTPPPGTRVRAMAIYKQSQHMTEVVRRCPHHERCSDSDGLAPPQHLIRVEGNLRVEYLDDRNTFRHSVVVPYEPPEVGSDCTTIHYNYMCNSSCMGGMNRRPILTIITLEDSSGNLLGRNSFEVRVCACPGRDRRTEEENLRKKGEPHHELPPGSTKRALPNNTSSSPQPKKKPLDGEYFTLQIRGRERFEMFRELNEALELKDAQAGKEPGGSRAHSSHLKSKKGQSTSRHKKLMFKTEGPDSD
Outline: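 Read-out: reporter mRNA by RT-PCR plus capillary electrophoresis with fluorescence detection. Human HepG2 liver cells carried transfected multi-reporter cis-element constructs, dosed 24 h. Gain or loss of signal fitted bidirectionally against DMSO control.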

[5] = BSK_3C_TissueFactor: BioMAP Diversity Plus: 3C Assay for Tissue Factor Biomarker Activity (AID 2282997); conditions: BioMAP 3C HUVEC, tissue factor biomarker readout; actives raise or lower the signal
Outline: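 Cells used were primary human umbilical vein endothelial cells. They were dosed with chemical, and after 24 h Tissue Factor was quantified by ELISA. Curves were fitted bidirectionally with DMSO as baseline.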

[6] = BSK_3C_VCAM1: BioMAP Diversity Plus: 3C Assay for Vascular cell adhesion molecule 1 (VCAM1) Biomarker Activity (AID 2282999); conditions: BioMAP 3C HUVEC, VCAM1 ELISA, cytokine-stimulated; actives raise or lower the signal
Outline: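 Activity fitted in both directions relative to DMSO, with ELISA measurement of the surface marker on primary HUVEC (3C) at 24 h post-treatment; parallel SRB staining (0.1% SRB, TCA-fixed, 560 nm) flagged overt cytotoxicity.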

[7] = BSK_4H_Eotaxin3: BioMAP Diversity Plus: 4H Assay for Eotaxin 3 Biomarker Activity (AID 2283000); conditions: primary human endothelial cells (HUVEC); actives raise or lower the signal
Outline: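 Endothelial primary cells (human umbilical vein) exposed to compound for 24 h. ELISA detection of Eotaxin-3.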

[8] = biological target: human Peroxisome Proliferator-activated Receptor alpha (PPARa), PPARA (gene 5465) (UniProt Q07869); assay: ATG_PPARa_TRANS: Attagene TRANS-FACTORIAL HepG2 Assay for human Peroxisome Proliferator-activated Receptor alpha (PPARa) (AID 2283001; active = hit-call score of the fitted dose curve at least 0.9, where 1 is the maximum;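 for AC50: potency for gain of reporter signal over DMSO so agonist or activator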)
Sequence of human Peroxisome Proliferator-activated Receptor alpha (PPARa), PPARA (gene 5465) (Q07869 whole entry, looked up, the tested form may be a part): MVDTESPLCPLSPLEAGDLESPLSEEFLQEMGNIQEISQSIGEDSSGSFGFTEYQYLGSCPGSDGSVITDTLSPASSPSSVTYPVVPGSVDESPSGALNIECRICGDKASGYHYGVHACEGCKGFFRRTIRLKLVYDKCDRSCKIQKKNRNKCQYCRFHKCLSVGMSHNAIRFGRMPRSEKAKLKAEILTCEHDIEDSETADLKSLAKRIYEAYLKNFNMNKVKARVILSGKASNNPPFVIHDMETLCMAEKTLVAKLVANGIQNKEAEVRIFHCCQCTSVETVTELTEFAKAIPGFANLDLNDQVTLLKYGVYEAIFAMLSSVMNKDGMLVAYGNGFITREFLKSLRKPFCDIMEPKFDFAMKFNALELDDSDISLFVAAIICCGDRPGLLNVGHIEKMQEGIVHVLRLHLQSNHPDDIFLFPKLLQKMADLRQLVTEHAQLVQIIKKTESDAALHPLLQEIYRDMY
Outline: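 Reporter transcripts quantified by RT-PCR plus capillary electrophoresis after 24 h treatment, fitted upward relative to DMSO. Cells: human HepG2 transiently carrying multiple GAL4-UAS reporter units driven by NR-Gal4 chimeras.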

[9] = biological target: human Peroxisome Proliferator-activated Receptor delta (PPARd), PPARD (gene 5467) (UniProt Q03181); assay: ATG_PPARd_TRANS: Attagene TRANS-FACTORIAL HepG2 Assay for human Peroxisome Proliferator-activated Receptor delta (PPARd) (AID 2283002; active = hit-call score of the fitted dose curve at least 0.9, where 1 is the maximum)
Sequence of human Peroxisome Proliferator-activated Receptor delta (PPARd), PPARD (gene 5467) (Q03181 whole entry, looked up): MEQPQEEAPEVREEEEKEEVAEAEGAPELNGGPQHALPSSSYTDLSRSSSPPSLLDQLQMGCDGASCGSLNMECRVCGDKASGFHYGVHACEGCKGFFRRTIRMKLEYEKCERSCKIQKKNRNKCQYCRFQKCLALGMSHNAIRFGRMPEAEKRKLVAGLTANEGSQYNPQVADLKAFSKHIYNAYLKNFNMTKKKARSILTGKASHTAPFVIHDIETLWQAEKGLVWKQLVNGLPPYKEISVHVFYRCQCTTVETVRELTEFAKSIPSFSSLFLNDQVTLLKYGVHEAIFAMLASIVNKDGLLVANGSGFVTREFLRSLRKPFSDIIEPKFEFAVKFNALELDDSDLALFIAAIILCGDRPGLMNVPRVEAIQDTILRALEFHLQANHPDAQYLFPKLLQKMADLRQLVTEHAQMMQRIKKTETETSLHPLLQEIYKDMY
Outline: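 Cell-based TRANS reporter: HepG2, transient MRTU transfection, 24 h exposure. Readout = reporter mRNA (RT-PCR/CE, 6-FAM). Gain-of-signal fit vs DMSO control.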

[10] = biological target: human Retinoic Acid Receptor beta (RARb), RARB (gene 5915) (UniProt P10826); assay: ATG_RARb_TRANS: Attagene TRANS-FACTORIAL HepG2 Assay for human Retinoic Acid Receptor beta (AID 2283004; active = hit-call score of the fitted dose curve at least 0.9, where 1 is the maximum)
Outline: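 HepG2, transient MRTU transfection, NR–Gal4 chimera, 24 h treatment; RT-PCR plus CE fluorescence detection of reporter mRNA; gain of signal vs DMSO.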

[11] = BSK_3C_Proliferation: Cell Proliferation Assessment in the BioMAP Diversity Plus: 3C Assay (AID 2283006); conditions: primary human endothelial cells (HUVEC);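 for AC50: potency may reflect either rise or fall in cell number versus DMSO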
Outline: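 Proliferation as total protein: sulforhodamine B (0.1%) stain of TCA-fixed subconfluent human umbilical vein endothelial cells, absorbance 560 nm, 48 h after dosing. Activity fitted in both directions against DMSO baseline.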

[12] = biological target: Peroxisome proliferator-activated receptor gamma (Homo sapiens) (UniProt P37231); assay: ATG_PPARg_TRANS: Attagene TRANS-FACTORIAL HepG2 Assay for human Peroxisome Proliferator-activated Receptor-gamma (PPARg) (AID 2283007; active = hit-call score of the fitted dose curve at least 0.9, where 1 is the maximum)
Sequence of Peroxisome proliferator-activated receptor gamma (Homo sapiens) (P37231 whole entry, looked up, the tested form may be a part): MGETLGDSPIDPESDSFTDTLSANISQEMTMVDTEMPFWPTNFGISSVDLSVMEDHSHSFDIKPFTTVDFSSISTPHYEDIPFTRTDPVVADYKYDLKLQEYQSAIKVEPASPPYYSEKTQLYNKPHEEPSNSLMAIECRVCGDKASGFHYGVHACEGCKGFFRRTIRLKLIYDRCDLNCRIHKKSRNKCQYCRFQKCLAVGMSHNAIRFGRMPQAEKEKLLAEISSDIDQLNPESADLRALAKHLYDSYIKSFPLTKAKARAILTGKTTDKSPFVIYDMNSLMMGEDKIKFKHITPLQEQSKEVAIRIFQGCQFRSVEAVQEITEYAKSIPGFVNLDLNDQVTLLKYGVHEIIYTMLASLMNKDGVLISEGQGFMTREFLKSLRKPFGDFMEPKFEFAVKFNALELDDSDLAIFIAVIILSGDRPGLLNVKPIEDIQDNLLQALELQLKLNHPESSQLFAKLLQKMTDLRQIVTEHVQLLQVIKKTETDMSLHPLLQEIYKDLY
Outline: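 Endpoint reflects upward reporter mRNA change versus DMSO controls. Setup: transiently transfected HepG2, GAL4-UAS reporters driven by chimeric NR-Gal4, 24 h incubation, RT-PCR with capillary electrophoresis read-out.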

[13] = biological target: Nuclear receptor subfamily 1 group I member 2 (Homo sapiens) (UniProt O75469); assay: ATG_PXR_TRANS: Attagene TRANS-FACTORIAL HepG2 Assay for human Pregnane X Receptor (PXR) (AID 2283008; active = hit-call score of the fitted dose curve at least 0.9, where 1 is the maximum)
Sequence of Nuclear receptor subfamily 1 group I member 2 (Homo sapiens) (O75469 whole entry, looked up, the tested form may be a part): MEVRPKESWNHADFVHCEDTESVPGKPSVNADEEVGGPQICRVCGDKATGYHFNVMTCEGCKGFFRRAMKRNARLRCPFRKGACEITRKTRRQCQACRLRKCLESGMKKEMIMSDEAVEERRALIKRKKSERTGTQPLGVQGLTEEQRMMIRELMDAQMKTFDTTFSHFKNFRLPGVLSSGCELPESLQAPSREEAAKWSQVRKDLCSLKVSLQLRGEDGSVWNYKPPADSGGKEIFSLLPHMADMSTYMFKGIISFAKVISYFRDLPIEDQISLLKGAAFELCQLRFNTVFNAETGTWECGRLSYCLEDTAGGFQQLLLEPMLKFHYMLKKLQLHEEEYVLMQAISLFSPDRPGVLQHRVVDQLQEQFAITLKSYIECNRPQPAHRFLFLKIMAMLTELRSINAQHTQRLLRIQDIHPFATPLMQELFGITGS
Outline: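 Trans-factorial format: exogenous NR-Gal4 fusion activity, not endogenous factor, in transfected human HepG2 liver cells. After 24 h dosing, RNA isolated, reverse-transcribed, amplified and resolved by capillary electrophoresis; induction scored versus DMSO.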

[14] = biological target: human Retinoic Acid Receptor gamma (RARg), RARG (gene 5916) (UniProt P13631); assay: ATG_RARg_TRANS: Attagene TRANS-FACTORIAL HepG2 Assay for human Retinoic Acid Receptor gamma (RARg) (AID 2283009; active = hit-call score of the fitted dose curve at least 0.9, where 1 is the maximum;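 for AC50: AC50 is for reporter induction above DMSO meaning RARg activation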)
Sequence of human Retinoic Acid Receptor gamma (RARg), RARG (gene 5916) (P13631 whole entry, looked up, the tested form may be a part): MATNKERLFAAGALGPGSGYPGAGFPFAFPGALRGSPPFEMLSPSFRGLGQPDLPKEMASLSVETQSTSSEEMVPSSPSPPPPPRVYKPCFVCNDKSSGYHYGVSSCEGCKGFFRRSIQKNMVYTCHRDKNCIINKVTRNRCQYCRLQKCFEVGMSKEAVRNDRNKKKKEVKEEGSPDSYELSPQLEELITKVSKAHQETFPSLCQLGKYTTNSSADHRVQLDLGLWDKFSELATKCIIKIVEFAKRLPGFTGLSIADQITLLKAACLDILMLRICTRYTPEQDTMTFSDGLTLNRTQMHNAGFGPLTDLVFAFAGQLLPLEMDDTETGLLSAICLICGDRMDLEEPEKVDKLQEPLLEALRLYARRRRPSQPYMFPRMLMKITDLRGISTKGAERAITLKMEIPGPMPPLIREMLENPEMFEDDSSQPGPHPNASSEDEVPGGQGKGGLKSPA
Outline: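 Transactivation of exogenous RARg-Gal4 fusion measured as reporter transcript induction after 24 h in transfected HepG2 cells. RNA reverse-transcribed, amplified, fluorescently labeled and resolved by capillary electrophoresis; increase relative to DMSO.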

[15] = biological target: human RAR-related Orphan Receptor beta (RORb), RORB (gene 6096) (UniProt Q92753); assay: ATG_RORb_TRANS: Attagene TRANS-FACTORIAL HepG2 Assay for human RAR-related Orphan Receptor beta (RORb) (AID 2283010; active = hit-call score of the fitted dose curve at least 0.9, where 1 is the maximum)
Sequence of human RAR-related Orphan Receptor beta (RORb), RORB (gene 6096) (Q92753 whole entry, looked up, the tested form may be a part): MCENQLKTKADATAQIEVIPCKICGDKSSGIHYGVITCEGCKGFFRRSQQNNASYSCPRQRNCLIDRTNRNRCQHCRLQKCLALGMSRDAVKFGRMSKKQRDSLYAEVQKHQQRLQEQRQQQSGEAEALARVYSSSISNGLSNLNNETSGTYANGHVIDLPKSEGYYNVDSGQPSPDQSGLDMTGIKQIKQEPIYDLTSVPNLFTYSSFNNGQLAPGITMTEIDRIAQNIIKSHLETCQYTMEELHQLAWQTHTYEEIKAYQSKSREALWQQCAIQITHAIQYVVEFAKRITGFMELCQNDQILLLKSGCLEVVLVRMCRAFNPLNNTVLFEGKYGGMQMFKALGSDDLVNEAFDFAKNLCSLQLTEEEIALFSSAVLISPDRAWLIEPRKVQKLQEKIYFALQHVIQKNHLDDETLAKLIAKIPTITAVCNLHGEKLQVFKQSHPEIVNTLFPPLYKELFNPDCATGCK
Outline: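 Read-out is reporter mRNA induction, quantified by RT-PCR with fluorescent capillary electrophoresis, 24 h post-dose in transiently transfected HepG2 expressing exogenous NR-Gal4 chimera. Activity fitted upward versus DMSO.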

[16] = biological target: Retinoic acid receptor RXR-alpha (Homo sapiens) (UniProt P19793); assay: ATG_RXRa_TRANS: Attagene TRANS-FACTORIAL HepG2 Assay for human Retinoid X Receptor alpha (RXRa) (AID 2283012; active = hit-call score of the fitted dose curve at least 0.9, where 1 is the maximum)
Sequence of Retinoic acid receptor RXR-alpha (Homo sapiens) (P19793 whole entry, looked up, the tested form may be a part): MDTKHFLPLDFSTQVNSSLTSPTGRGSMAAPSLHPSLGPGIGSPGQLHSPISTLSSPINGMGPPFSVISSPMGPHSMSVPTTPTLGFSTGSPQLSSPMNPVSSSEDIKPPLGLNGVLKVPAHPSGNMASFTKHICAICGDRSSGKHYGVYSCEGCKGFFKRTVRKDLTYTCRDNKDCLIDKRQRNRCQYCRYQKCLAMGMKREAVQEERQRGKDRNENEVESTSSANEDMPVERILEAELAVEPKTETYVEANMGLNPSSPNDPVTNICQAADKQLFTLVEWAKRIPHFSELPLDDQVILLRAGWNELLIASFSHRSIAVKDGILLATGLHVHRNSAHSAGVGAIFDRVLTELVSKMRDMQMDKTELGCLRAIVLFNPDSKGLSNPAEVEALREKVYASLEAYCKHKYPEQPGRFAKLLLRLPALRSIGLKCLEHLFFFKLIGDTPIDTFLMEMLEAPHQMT
Outline: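 TRANS format reporting activity of exogenous RXRa-Gal4 chimera in transiently transfected HepG2, 24 h exposure. Reporter transcripts quantified by RT-PCR with capillary electrophoresis, with gain of signal scored relative to DMSO.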

[17] = read-out: Intercellular Adhesion Molecule 1 (ICAM1), ICAM1 (gene 3383); assay: BSK_3C_ICAM1: BioMAP Diversity Plus: 3C Assay for Intercellular Adhesion Molecule 1 (ICAM1) Biomarker Activity (AID 2283003); conditions: primary human endothelial cells (HUVEC); actives raise or lower the signal
Outline: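 ELISA readout of ICAM1 in human umbilical vein endothelial cells in the 3C system, taken 24 h post-dose. Gain or loss of signal versus DMSO was fitted in both directions, with SRB total-protein staining run in parallel.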

[18] = biological target: human RAR-related Orphan Receptor gamma (RORg), RORC (gene 6097) (UniProt P51449); assay: ATG_RORg_TRANS: Attagene TRANS-FACTORIAL HepG2 Assay for human RAR-related Orphan Receptor gamma (RORg) (AID 2283011; active = hit-call score of the fitted dose curve at least 0.9, where 1 is the maximum)
Sequence of human RAR-related Orphan Receptor gamma (RORg), RORC (gene 6097) (P51449 whole entry, looked up, the tested form may be a part): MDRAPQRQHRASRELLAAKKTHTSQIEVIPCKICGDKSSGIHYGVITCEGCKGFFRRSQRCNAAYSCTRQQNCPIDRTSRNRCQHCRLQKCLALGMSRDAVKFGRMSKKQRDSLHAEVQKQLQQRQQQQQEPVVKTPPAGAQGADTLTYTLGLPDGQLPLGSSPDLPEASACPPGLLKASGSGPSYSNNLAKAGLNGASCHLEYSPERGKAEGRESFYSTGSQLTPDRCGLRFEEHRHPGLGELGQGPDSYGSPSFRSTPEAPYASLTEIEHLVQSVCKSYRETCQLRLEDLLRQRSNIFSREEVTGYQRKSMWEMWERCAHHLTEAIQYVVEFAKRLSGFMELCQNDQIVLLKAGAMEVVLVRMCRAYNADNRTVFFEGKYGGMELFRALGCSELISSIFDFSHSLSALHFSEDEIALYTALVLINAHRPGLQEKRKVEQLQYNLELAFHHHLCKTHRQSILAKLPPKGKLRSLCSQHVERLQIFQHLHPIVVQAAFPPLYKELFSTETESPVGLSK
Outline: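 Activity is scored as increase in GAL4-UAS reporter mRNA over DMSO, detected by fluorescent RT-PCR and capillary electrophoresis in HepG2 cells transiently expressing a RORg-Gal4 chimera, 24 h after dosing.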

[19] = BSK_3C_uPAR: BioMAP Diversity Plus: 3C Assay for Urokinase-type plasminogen activator receptor (uPAR) Biomarker Activity (AID 2282998); conditions: BioMAP 3C HUVEC, uPAR biomarker ELISA; actives raise or lower the signal
Outline: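 A multiplexed primary-cell system built on human umbilical vein endothelium was used, with chemical present for 24 h before reading. Cell-surface uPAR was detected by ELISA; signal change in either direction counted against DMSO.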

[20] = biological target: Retinoic acid receptor alpha (Homo sapiens) (UniProt P10276); assay: ATG_RARa_TRANS: Attagene TRANS-FACTORIAL HepG2 Assay for human Retinoic Acid Receptor alpha (RARa) (AID 2283005; active = hit-call score of the fitted dose curve at least 0.9, where 1 is the maximum)
Sequence of Retinoic acid receptor alpha (Homo sapiens) (P10276 whole entry, looked up, the tested form may be a part): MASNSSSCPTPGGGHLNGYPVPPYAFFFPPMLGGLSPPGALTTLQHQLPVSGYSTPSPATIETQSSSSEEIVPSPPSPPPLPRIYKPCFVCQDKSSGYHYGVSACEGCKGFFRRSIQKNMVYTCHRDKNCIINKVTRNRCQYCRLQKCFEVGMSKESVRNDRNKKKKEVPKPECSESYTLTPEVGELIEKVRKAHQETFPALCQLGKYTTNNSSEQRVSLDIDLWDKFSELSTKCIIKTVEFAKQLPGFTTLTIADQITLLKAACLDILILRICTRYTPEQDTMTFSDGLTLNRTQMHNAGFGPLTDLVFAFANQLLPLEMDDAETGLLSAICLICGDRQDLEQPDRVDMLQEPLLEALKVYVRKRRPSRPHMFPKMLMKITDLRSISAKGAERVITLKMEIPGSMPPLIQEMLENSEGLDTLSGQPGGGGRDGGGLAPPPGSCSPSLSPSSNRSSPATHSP
Outline: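 Reporter transcripts, measured by RT-PCR with fluorescent labeling and capillary electrophoresis after 24 h dosing, reflect activity of an exogenous human RARa–GAL4 fusion in transiently transfected HepG2. Fitted for increase relative to DMSO.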

Measured: AC50

O=C1c2ccc(O)c(O)c2C(=O)c2c(O)ccc(O)c21
active: [1] 31.1 µM | [2] 6.19 µM | [14] 50 µM
not listed: [17] | [18] | [19] | [20]
inactive: all other assays above

COc1cccc(O)c1
not listed: [8] | [10] | [12] | [13] | [14] | [15] | [19] | [20]
inactive: all other assays above

CN(CCO)S(=O)(=O)C(F)(F)C(F)(F)C(F)(F)C(F)(F)C(F)(F)C(F)(F)C(F)(F)C(F)(F)F
active: [11] 0.662 µM
inactive: [1] | [2] | [3] | [4] | [5] | [19] | [6] | [7] | [8] | [9] | [10] | [20] | [11] | [12] | [13] | [14] | [15] | [16]

O=S(=O)(O)C(F)(F)C(F)(F)C(F)(F)C(F)(F)C(F)(F)C(F)(F)C(F)(F)C(F)(F)C(F)(F)C(F)(F)F
inactive: [3] | [4] | [5] | [6] | [7] | [8] | [9] | [10] | [20] | [12] | [13] | [14] | [15] | [16]
active: [1] 14.6 µM and 9.12 µM | [2] 47.3 µM and 25.4 µM | [19] 24.6 µM and 13.3 µM | [7] 5.83 µM | [11] 13.3 µM

CN(C)c1ccc(C(=C2C=CC(=[N+](C)C)C=C2)c2ccccc2)cc1
inactive: [3] | [9] | [16]
active: [1] 933 nM and 1.85 µM | [2] 474 nM and 475 nM | [3] 2.27 µM | [4] 1.61 µM and 2.64 µM | [5] 0.0152 µM | [6] 27.3 nM | [7] 0.0082 µM | [17] 0.337 µM | [11] 0.0248 µM | [12] 1.75 µM and 1.45 µM | [13] 3.02 µM

O=C(O)CCC(F)(F)C(F)(F)C(F)(F)C(F)(F)C(F)(F)C(F)(F)F
active: [2] 68.4 µM | [12] 73.4 µM
not listed: [10] | [14] | [18] | [19] | [20]
inactive: all other assays above

Cc1ccc(N=Nc2c(O)ccc3ccccc23)c(C)c1
active: [2] 1.86 µM | [5] 1.97 µM | [7] 3.39 µM | [11] 15 µM | [12] 6.99 µM | [13] 3.36 µM
not listed: [16] | [17] | [18] | [19] | [20]
inactive: all other assays above

COc1cc(OC)nc(NC(=O)NS(=O)(=O)Nc2ccccc2C(=O)N(C)C)n1
not listed: [9] | [10] | [13] | [14] | [15] | [16] | [18] | [19]
inactive: all other assays above

O=C(O)C(F)(F)OC(F)(F)C(F)(F)OC(F)(F)C(F)(F)OC(F)(F)C(F)(F)C(F)(F)C(F)(F)F
inactive: [1] | [2] | [4] | [8] | [9] | [10] | [20] | [14] | [15] | [18] | [16]
active: [1] 27.5 µM | [2] 4.04 µM | [3] 34 µM and 29.7 µM | [4] 27.4 µM | [5] 22.3 µM and 27.7 µM | [6] 52.2 µM and 50.4 µM | [7] 45.5 µM and 51.6 µM | [8] 24 µM | [11] 18 µM and 18.4 µM | [12] 13.1 µM and 19.1 µM | [13] 16.5 µM and 19.4 µM

Oc1cc2ccccc2cc1O
active: [2] 100 µM | [8] 42.8 µM
inactive: all other assays above

Cc1ccccc1C(OCCN(C)C)c1ccccc1 (stereo not given)
inactive: [1] | [2] | [3] | [8] | [9] | [13] | [14] | [16]
active: [2] 71.4 µM | [3] 119 µM | [4] 52.6 µM and 88.3 µM

CC[N+](CC)(CC)Cc1ccccc1
not listed: [8] | [12] | [17] | [19]
inactive: all other assays above

CCCCCc1ccc(O)cc1
active: [2] 17.6 µM | [5] 12 µM | [6] 23700 nM | [7] 14.5 µM | [17] 15.9 µM | [11] 10.5 µM | [12] 41.4 µM | [13] 20.7 µM
not listed: [14] | [18] | [19] | [20]
inactive: all other assays above

COC(O)c1ccccc1 (stereo not given)
not listed: [5] | [6] | [7] | [11] | [14] | [17] | [19]
inactive: all other assays above
